Laboratory results as given in publication PMC10812921, “Transcriptional Coactivator BOB1 (OBF1, OCA-B) Modulates the Specificity of DNA Recognition by the POU-Domain Factors OCT1 and OCT2 in a Monomeric Configuration”.

biological target: POU1 (OCT1 POU domain) (human, UniProt P14859 260-458); assay: EMSA-SELEX-seq; no BOB1; 20 mM Tris-HCl pH 7.6, 140 mM NaCl, 10% glycerol, 0.5 mM EDTA, 0.05% Triton X-100, 0.1 mg/mL BSA, 0.1 mg/mL poly(dI-dC), 5 mM DTT, room temperature, 20 min; high values mean tight binding; conditions: protein: recombinant; dsDNA, one strand shown
Method in brief: (§1)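 Binding preference is the percentage of sequenced 8-mers matching a motif pattern. Tagged POU-domain proteins expressed in E. coli BL21 were purified under denaturing conditions and renatured. For binding, 30 ng protein met 300 ng of a PCR-amplified double-stranded random 35-nt library, with or without 28 ng coactivator protein, in 20 μL Tris–HCl pH 7.6 binding buffer for 20 min at RT. Complex bands were cut from native 6% PAGE, eluted and PCR-amplified over four rounds, then Illumina-sequenced.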

POU1 (OCT1 POU domain), sequence (P14859 260-458): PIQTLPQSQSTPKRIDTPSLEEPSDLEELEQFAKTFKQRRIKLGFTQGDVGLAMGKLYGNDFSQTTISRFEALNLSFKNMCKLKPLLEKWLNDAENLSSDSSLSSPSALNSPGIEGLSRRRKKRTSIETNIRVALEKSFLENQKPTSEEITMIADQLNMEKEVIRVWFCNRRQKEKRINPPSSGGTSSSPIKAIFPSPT

Sequence | binding signal
AAAAAAAG | 0.0923 % of ANNNNAAN 8-mers
AAGCTAAA | 0.0347 % of ANNNNAAN 8-mers
ACGCTAAA | 0.0305 % of ANNNNAAN 8-mers
ACCTAAAT | 0.0393 % of ANNNNAAN 8-mers
AACATAAA | 0.101 % of ANNNNAAN 8-mers
AGGATAAA | 0.0549 % of ANNNNAAN 8-mers
AAGCAAAT | 0.378 % of ANNNNAAN 8-mers
ATGGAAAC | 0.0805 % of ANNNNAAN 8-mers
AGGTCAAG | 0.0297 % of ANNNNAAN 8-mers
AGAGGAAC | 0.0229 % of ANNNNAAN 8-mers
ACGCAAAC | 0.0614 % of ANNNNAAN 8-mers
ACGTCAAG | 0.0191 % of ANNNNAAN 8-mers
ACCCCAAT | 0.0145 % of ANNNNAAN 8-mers
AGGAAAAC | 0.0591 % of ANNNNAAN 8-mers
AGGGAAAT | 0.549 % of ANNNNAAN 8-mers
AAGTTAAG | 0.0568 % of ANNNNAAN 8-mers
ATATTAAT | 0.424 % of ANNNNAAN 8-mers
AATCTAAG | 0.0553 % of ANNNNAAN 8-mers
ATCGTAAT | 0.085 % of ANNNNAAN 8-mers
AGTTGAAA | 0.0477 % of ANNNNAAN 8-mers

Sequence | binding signal
ATATAAAA | 0.103 % of ANNNNAAN 8-mers
ACATTAAT | 0.165 % of ANNNNAAN 8-mers
ATCTTAAG | 0.0461 % of ANNNNAAN 8-mers
AAGCTAAG | 0.0248 % of ANNNNAAN 8-mers
AGAGCAAG | 0.0156 % of ANNNNAAN 8-mers
ATCCTAAG | 0.0324 % of ANNNNAAN 8-mers
ACTGGAAA | 0.0362 % of ANNNNAAN 8-mers
ACTTGAAG | 0.0198 % of ANNNNAAN 8-mers
AAAGTAAT | 0.103 % of ANNNNAAN 8-mers
AGCGAAAG | 0.0248 % of ANNNNAAN 8-mers
ACTCAAAA | 0.0427 % of ANNNNAAN 8-mers
ATCAGAAA | 0.0446 % of ANNNNAAN 8-mers
ACATCAAC | 0.0172 % of ANNNNAAN 8-mers
AAACCAAG | 0.0233 % of ANNNNAAN 8-mers
ATCGGAAA | 0.04 % of ANNNNAAN 8-mers
ATGGCAAA | 0.0774 % of ANNNNAAN 8-mers
AGGTTAAT | 0.174 % of ANNNNAAN 8-mers
AACATAAC | 0.0526 % of ANNNNAAN 8-mers
AACCCAAT | 0.0206 % of ANNNNAAN 8-mers

biological target: T1, POU2 (OCT2 POU domain) (human, UniProt P09086 175-386); assay: as above; conditions: protein: recombinant; dsDNA, one strand shown
T1 sequence: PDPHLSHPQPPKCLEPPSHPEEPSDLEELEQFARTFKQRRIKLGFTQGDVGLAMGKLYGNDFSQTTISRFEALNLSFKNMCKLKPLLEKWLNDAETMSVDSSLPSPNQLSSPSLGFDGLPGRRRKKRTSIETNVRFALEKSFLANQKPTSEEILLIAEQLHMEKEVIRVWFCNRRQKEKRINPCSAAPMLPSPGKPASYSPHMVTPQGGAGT
Method in brief: as §1

Sequence | binding signal
AAAAAAAG | 0.0938 % of ANNNNAAN 8-mers
AAGCTAAA | 0.0449 % of ANNNNAAN 8-mers
ACGCTAAA | 0.0391 % of ANNNNAAN 8-mers
ACCTAAAT | 0.0489 % of ANNNNAAN 8-mers
AACATAAA | 0.125 % of ANNNNAAN 8-mers
AGGATAAA | 0.0834 % of ANNNNAAN 8-mers
AAGCAAAT | 0.27 % of ANNNNAAN 8-mers
ATGGAAAC | 0.0616 % of ANNNNAAN 8-mers
AGGTCAAG | 0.042 % of ANNNNAAN 8-mers
AGAGGAAC | 0.0339 % of ANNNNAAN 8-mers
ACGCAAAC | 0.0437 % of ANNNNAAN 8-mers
ACGTCAAG | 0.0253 % of ANNNNAAN 8-mers
ACCCCAAT | 0.0167 % of ANNNNAAN 8-mers
AGGAAAAC | 0.0552 % of ANNNNAAN 8-mers
AGGGAAAT | 0.365 % of ANNNNAAN 8-mers
AAGTTAAG | 0.0742 % of ANNNNAAN 8-mers
ATATTAAT | 0.558 % of ANNNNAAN 8-mers
AATCTAAG | 0.0587 % of ANNNNAAN 8-mers
ATCGTAAT | 0.108 % of ANNNNAAN 8-mers
AGTTGAAA | 0.0489 % of ANNNNAAN 8-mers

Sequence | binding signal
ATATAAAA | 0.102 % of ANNNNAAN 8-mers
ACATTAAT | 0.215 % of ANNNNAAN 8-mers
ATCTTAAG | 0.0541 % of ANNNNAAN 8-mers
AAGCTAAG | 0.0322 % of ANNNNAAN 8-mers
AGAGCAAG | 0.0213 % of ANNNNAAN 8-mers
ATCCTAAG | 0.0299 % of ANNNNAAN 8-mers
ACTGGAAA | 0.0328 % of ANNNNAAN 8-mers
ACTTGAAG | 0.0236 % of ANNNNAAN 8-mers
AAAGTAAT | 0.14 % of ANNNNAAN 8-mers
AGCGAAAG | 0.0242 % of ANNNNAAN 8-mers
ACTCAAAA | 0.0339 % of ANNNNAAN 8-mers
ATCAGAAA | 0.0529 % of ANNNNAAN 8-mers
ACATCAAC | 0.0253 % of ANNNNAAN 8-mers
AAACCAAG | 0.0161 % of ANNNNAAN 8-mers
ATCGGAAA | 0.0409 % of ANNNNAAN 8-mers
ATGGCAAA | 0.057 % of ANNNNAAN 8-mers
AGGTTAAT | 0.216 % of ANNNNAAN 8-mers
AACATAAC | 0.0506 % of ANNNNAAN 8-mers
AACCCAAT | 0.019 % of ANNNNAAN 8-mers

biological target: POU1 (OCT1 POU domain);BOB1 (OBF1, OCA-B) (human;human, UniProt P14859;Q16633 260-458;1-256, |); assay: EMSA-SELEX-seq; with BOB1 (ternary complex band); 20 mM Tris-HCl pH 7.6, 140 mM NaCl, 10% glycerol, 0.5 mM EDTA, 0.05% Triton X-100, 0.1 mg/mL BSA, 0.1 mg/mL poly(dI-dC), 5 mM DTT, room temperature, 20 min; high values mean tight binding; conditions: protein: recombinant;recombinant; copies: 1;1; dsDNA, one strand shown
Method in brief: as §1

Sequence | binding signal
AAAAAAAG | 0.111 % of ANNNNAAN 8-mers
AAGCTAAA | 0.0453 % of ANNNNAAN 8-mers
ACGCTAAA | 0.0281 % of ANNNNAAN 8-mers
ACCTAAAT | 0.0386 % of ANNNNAAN 8-mers
AACATAAA | 0.0527 % of ANNNNAAN 8-mers
AGGATAAA | 0.0609 % of ANNNNAAN 8-mers
AAGCAAAT | 0.906 % of ANNNNAAN 8-mers
ATGGAAAC | 0.11 % of ANNNNAAN 8-mers
AGGTCAAG | 0.0277 % of ANNNNAAN 8-mers
AGAGGAAC | 0.0234 % of ANNNNAAN 8-mers
ACGCAAAC | 0.103 % of ANNNNAAN 8-mers
ACGTCAAG | 0.0203 % of ANNNNAAN 8-mers
ACCCCAAT | 0.0172 % of ANNNNAAN 8-mers
AGGAAAAC | 0.0839 % of ANNNNAAN 8-mers
AGGGAAAT | 0.963 % of ANNNNAAN 8-mers
AAGTTAAG | 0.0539 % of ANNNNAAN 8-mers
ATATTAAT | 0.142 % of ANNNNAAN 8-mers
AATCTAAG | 0.062 % of ANNNNAAN 8-mers
ATCGTAAT | 0.0679 % of ANNNNAAN 8-mers
AGTTGAAA | 0.0531 % of ANNNNAAN 8-mers

Sequence | binding signal
ATATAAAA | 0.101 % of ANNNNAAN 8-mers
ACATTAAT | 0.0777 % of ANNNNAAN 8-mers
ATCTTAAG | 0.0503 % of ANNNNAAN 8-mers
AAGCTAAG | 0.0187 % of ANNNNAAN 8-mers
AGAGCAAG | 0.0191 % of ANNNNAAN 8-mers
ATCCTAAG | 0.0312 % of ANNNNAAN 8-mers
ACTGGAAA | 0.0375 % of ANNNNAAN 8-mers
ACTTGAAG | 0.0273 % of ANNNNAAN 8-mers
AAAGTAAT | 0.11 % of ANNNNAAN 8-mers
AGCGAAAG | 0.0332 % of ANNNNAAN 8-mers
ACTCAAAA | 0.046 % of ANNNNAAN 8-mers
ATCAGAAA | 0.0546 % of ANNNNAAN 8-mers
ACATCAAC | 0.0211 % of ANNNNAAN 8-mers
AAACCAAG | 0.0293 % of ANNNNAAN 8-mers
ATCGGAAA | 0.0429 % of ANNNNAAN 8-mers
ATGGCAAA | 0.113 % of ANNNNAAN 8-mers
AGGTTAAT | 0.0921 % of ANNNNAAN 8-mers
AACATAAC | 0.0347 % of ANNNNAAN 8-mers
AACCCAAT | 0.0273 % of ANNNNAAN 8-mers

biological target: T2, POU2 (OCT2 POU domain);BOB1 (OBF1, OCA-B) (human;human, UniProt P09086;Q16633 175-386;1-256, |); assay: as above; conditions: protein: recombinant;recombinant; copies: 1;1; dsDNA, one strand shown
T2 sequence 1: T1 sequence
T2 sequence 2: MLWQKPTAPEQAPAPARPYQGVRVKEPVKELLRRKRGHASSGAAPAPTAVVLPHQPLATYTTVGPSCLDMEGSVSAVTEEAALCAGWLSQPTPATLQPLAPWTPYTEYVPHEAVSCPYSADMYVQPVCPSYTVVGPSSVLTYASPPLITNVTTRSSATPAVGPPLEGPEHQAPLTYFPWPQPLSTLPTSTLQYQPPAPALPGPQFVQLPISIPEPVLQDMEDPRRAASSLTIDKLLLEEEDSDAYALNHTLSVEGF
Method in brief: as §1

Sequence | binding signal
AAAAAAAG | 0.0842 % of ANNNNAAN 8-mers
AAGCTAAA | 0.0347 % of ANNNNAAN 8-mers
ACGCTAAA | 0.0322 % of ANNNNAAN 8-mers
ACCTAAAT | 0.0421 % of ANNNNAAN 8-mers
AACATAAA | 0.0627 % of ANNNNAAN 8-mers
AGGATAAA | 0.0718 % of ANNNNAAN 8-mers
AAGCAAAT | 0.826 % of ANNNNAAN 8-mers
ATGGAAAC | 0.066 % of ANNNNAAN 8-mers
AGGTCAAG | 0.0289 % of ANNNNAAN 8-mers
AGAGGAAC | 0.0264 % of ANNNNAAN 8-mers
ACGCAAAC | 0.0512 % of ANNNNAAN 8-mers
ACGTCAAG | 0.0198 % of ANNNNAAN 8-mers
ACCCCAAT | 0.019 % of ANNNNAAN 8-mers
AGGAAAAC | 0.0636 % of ANNNNAAN 8-mers
AGGGAAAT | 0.713 % of ANNNNAAN 8-mers
AAGTTAAG | 0.0636 % of ANNNNAAN 8-mers
ATATTAAT | 0.177 % of ANNNNAAN 8-mers
AATCTAAG | 0.0545 % of ANNNNAAN 8-mers
ATCGTAAT | 0.0768 % of ANNNNAAN 8-mers
AGTTGAAA | 0.0512 % of ANNNNAAN 8-mers

Sequence | binding signal
ATATAAAA | 0.0702 % of ANNNNAAN 8-mers
ACATTAAT | 0.102 % of ANNNNAAN 8-mers
ATCTTAAG | 0.0438 % of ANNNNAAN 8-mers
AAGCTAAG | 0.0272 % of ANNNNAAN 8-mers
AGAGCAAG | 0.0132 % of ANNNNAAN 8-mers
ATCCTAAG | 0.0405 % of ANNNNAAN 8-mers
ACTGGAAA | 0.0429 % of ANNNNAAN 8-mers
ACTTGAAG | 0.0239 % of ANNNNAAN 8-mers
AAAGTAAT | 0.0941 % of ANNNNAAN 8-mers
AGCGAAAG | 0.0239 % of ANNNNAAN 8-mers
ACTCAAAA | 0.0363 % of ANNNNAAN 8-mers
ATCAGAAA | 0.0438 % of ANNNNAAN 8-mers
ACATCAAC | 0.0281 % of ANNNNAAN 8-mers
AAACCAAG | 0.0198 % of ANNNNAAN 8-mers
ATCGGAAA | 0.0528 % of ANNNNAAN 8-mers
ATGGCAAA | 0.0776 % of ANNNNAAN 8-mers
AGGTTAAT | 0.108 % of ANNNNAAN 8-mers
AACATAAC | 0.033 % of ANNNNAAN 8-mers
AACCCAAT | 0.0223 % of ANNNNAAN 8-mers
